Screening results from PubChem BioAssay.
Marburg entry inh: qHTS for inhibitors of binding or entry into cells for Marburg Virus. Marburg virus pseudotyped entry inhibition, cell reporter. Potency, µM (highest dose often 37.8 µM), usual class: inhibitors. hit rate 1.8% among 300,000; calls by dose curve; tested in HEK293 cells
Shiga toxin inh: A qHTS for Small Molecule Inhibitors of Shiga Toxin | Vero cells, Shiga toxin protein synthesis inhibition reporter | hit rate 9.2% among 290,000 | inhibition, % at 38.7 µM; in the data active = inhibition mostly above about 28%, no sharp cut-off; inactive = mostly below about 43%
HCV inh: qHTS Assay for Inhibitors of Hepatitis C Virus (HCV); hit rate 3.4% among 340,000; Huh7.5.1 HCVcc-Cre infection, luciferase reporter, 44 h; Potency, µM (doses to about 41.8 µM), most hits filed as inhibitors; active = well fitted inhibition curve with a large enough effect; inconclusive = small, poorly fitted or top-dose-only effect, or another doubt; inactive = no such curve, though single readings can be large or run the other way
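Compounds are dispensed onto cells plated 4 h earlier at 1,000 per well, with HCVcc-Cre virus (about 0.5 moi) added next. Following 44 h of culture, luminescent signal is measured for 15 sec after 15 min with substrate at room temperature.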
FMDV inh: High Throughput Screening for Foot and Mouth Disease Virus Antivirals | hit rate 1.2% among 410,000 | Potency, µM (highest dose often 57.9 µM), usual class: inhibitors | AID 1159524, 2015 | FMDV antiviral cell-based qHTS; calls by dose curve; tested in HEK293T cells; note: read-out not given here; nearly all actives have a fitted effect of over 45% in size
Cycloheximide cs: Cycloheximide Counterscreen for Small Molecule Inhibitors of Shiga Toxin; max response, %; hit rate 12% among 300,000; cell reporter, cycloheximide protein synthesis inhibition counterscreen; in the data active = max response mostly above about 13%, no sharp cut-off; inactive = mostly below about 14%; note: read at 38.3 µM for the half of the compounds with a filed dose
Lassa entry inh: qHTS for Inhibitors of binding or entry into cells for Lassa Virus | Lassa virus pseudotype entry inhibition, cell reporter | Potency, µM (top dose mostly 37.9 µM), hits mostly inhibitors | hit rate 1.2% among 300,000; calls by dose curve; tested in HEK293 cells; note: nearly all actives have a fitted effect of over 50% in size
Numbers stand for hits; – = inactive; ? = inconclusive; · = no result given. In the library only some 13% were active in any assay of this set; here they are far more common.

SMILES	Marburg entry inh	Shiga toxin inh	HCV inh	FMDV inh	Cycloheximide cs	Lassa entry inh
Cc1ccccc1-c1nc(CS(=O)(=O)CC(=O)NCCCN2CCCC2=O)c(C)o1	–	–	–	–	–	–
CCN(C(=O)CN1CC=C(c2ccccc2)CC1)c1c(N)n(Cc2ccccc2)c(=O)[nH]c1=O	?	–	–	–	–	?
COc1ccc(CNC(=O)c2ccc(C(C)(C)C)cc2)cc1	?	91	–	–	64	–
Cc1cccc(N(C(=O)CCC(=O)Nc2cc(C)on2)C(C(=O)NC2CCCC2)c2ccc(C)o2)c1 (stereo unspecified)	·	28	?	–	26	·
O=C(NCc1ccccc1)c1ccc2nc(N3CCOCC3)sc2c1	–	–	?	–	–	–
CCc1noc(C)c1C(=O)Nc1nc(-c2ccccc2)c(C(C)=O)s1	·	·	–	–	·	·
COC(=O)CSc1c(-c2ccccc2)c2cc(Cl)ccc2[nH]c1=O	–	–	–	–	–	–
COc1ccccc1NC(CC(=O)c1ccccc1)C(=O)OCC(=O)c1ccc(C)c(C)c1 (stereo unspecified)	–	37	–	–	40	?
Cc1cc(C)c(NC(=O)C2CCCCN2C)c(C)c1 (stereo unspecified)	–	–	–	–	–	–
COC(=O)Cc1[nH]nc2c1C(C1C=CCCC1)C(C#N)=C(N)O2 (stereo unspecified)	–	–	?	16µM	–	–
Cc1[nH]n(S(=O)(=O)c2ccccc2)c(=O)c1N=Nc1cccc(Cl)c1	–	–	–	–	–	–
Cc1cc(C)c2c(c1)SC1=NC(c3ccccc3)(C(F)(F)F)NC(=O)N12 (stereo unspecified)	–	–	–	–	24	?
COc1ccc(OC)c(S(=O)(=O)Nc2cc3c4c(c2)CCN4C(=O)CC3)c1	–	·	–	–	·	–
CN(C)C(/C=C/Nc1ccccc1F)=C(C#N)C#N	–	–	–	·	–	–
CCOc1cc(CNC(CC)CO)ccc1OCC(=O)Nc1cccc(C(F)(F)F)c1 (stereo unspecified)	·	–	1.1µM	–	–	·
O=C(N/N=C/C(Br)=C\c1ccccc1)c1cccs1	?	79	?	–	74	?
COc1ccccc1-n1c(=O)c2c3c(sc2n(C)c1=O)CN(C(C)=O)CC3	·	·	·	–	·	–
CCCN(C)C[C@H]1Oc2ncc(Br)cc2C(=O)N([C@@H](C)CO)C[C@@H]1C	·	·	·	–	·	·
Cc1ccc2ncc(C(=O)c3ccc(C)c(C)c3)c(S(=O)(=O)c3ccc(F)cc3)c2c1	?	·	·	–	·	·
O=C(/C=C/Nc1ccccc1F)c1cccs1	6.31µM	29.8	–	12.6µM	44.8	1.41µM
CC1=C(C(=O)Nc2ccc(C(=O)NCCC(C)C)cc2)SCCO1	–	–	–	–	–	–
O=C(CNC(=O)c1ccccc1)Nc1ccc(Br)cc1C(=O)c1ccccc1	?	–	?	–	–	–
Cc1cc(NC(=O)CCC(=O)N(c2cccc(F)c2)C(C(=O)NC2CCCC2)c2ccc(C)o2)no1 (stereo unspecified)	?	–	–	–	–	?
COc1ccc(CNC(=O)c2ccncc2)cc1	·	–	–	–	–	·
COc1cc(/C=N\NC(=O)c2ccc(C)nc2)ccc1OC(=O)c1ccco1	?	–	–	–	–	?
SMILES	Marburg entry inh	Shiga toxin inh	HCV inh	FMDV inh	Cycloheximide cs	Lassa entry inh
Cc1cc(C)c(NC(=O)C2CSCCS2)c(C)c1 (stereo unspecified)	?	57	–	–	20	–
COc1ccc(CNC(=O)c2cc(C3CC3)on2)cc1	·	–	–	–	25	·
Cc1ccc(-c2cc[n+](Cc3ccccc3)cc2)cc1	?	–	?	?	–	–
C/C=C/C(=O)Nc1nnc(C2CCCCC2)s1	?	–	–	–	–	–
CC(C)CNC(=S)N(CCCN(C)C)Cc1cc2cc3c(cc2[nH]c1=O)OCCO3	·	·	–	–	–	·
Cc1ccc(NC(=O)NCCN2C(=O)C3C4C=CC(C4)C3C2=O)cc1 (stereo unspecified)	–	134	–	–	112	·
O=C(/C=C/c1cccc(Cl)c1)c1ccc([N+](=O)[O-])o1	·	·	2.5µM	11µM	·	·
Cc1cc(C(=O)N/N=C/c2ccc[nH]2)n[nH]1	–	36	1.4µM	–	16	–
CCOc1ccc(-c2nnn(CC(=O)NCc3ccco3)n2)cc1	?	–	–	–	25.6	–
